Experimental findings from PubChem BioAssay (EPA / NIEHS) are described below.

Conditions in all cases: mRNA level, 48 h; actives raise or lower the signal
Read-out in test [1]: Apolipoprotein A-V (APOA5) gene, APOA5 (gene 116519)
Put plainly: LTEA_HepaRG_APOA5: Life Technologies and Expression Analysis (LTEA) Assay for Apolipoprotein A-V (APOA5) gene using HepaRG (AID 2283474). In outline:
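Differentiated HepaRG cells in serum-free induction medium, exposed 48 h in duplicate to eight half-log concentrations topping at 100 uM (0.5% DMSO). APOA5 mRNA by Fluidigm TaqMan qRT-PCR, normalized to ACTB, GAPDH and POLR2A; bidirectional fit versus DMSO.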

Read-out in test [2]: Apoptosis regulator Bcl-2 (Homo sapiens) (UniProt P10415)
Put plainly: LTEA_HepaRG_BCL2: Life Technologies and Expression Analysis (LTEA) Assay for Bcl-2 gene using HepaRG (AID 2283475). In outline: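 Each chemical was tested in duplicate on HepaRG cultures held in serum-free induction medium for 48 h, highest concentration 100 uM with half-log dilutions. Transcript levels came from multiplexed qRT-PCR, normalised to housekeeping genes; activity was scored in either direction relative to DMSO.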

Read-out in test [3]: Bcl-2 (BID) gene, BID (gene 637)
As to the kind of experiment: LTEA_HepaRG_BID: Life Technologies and Expression Analysis (LTEA) Assay for Bcl-2 (BID) gene using HepaRG (AID 2283476). In outline:
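Assay used HepaRG hepatic cells treated 48 h in serum-free medium with half-log dilutions from 100 uM. Endpoint: BID mRNA, qRT-PCR, normalized to ACTB/GAPDH/POLR2A.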

Read-out in another test: Caspase-3 (Homo sapiens) (UniProt P42574)
Put plainly: LTEA_HepaRG_CASP3: Life Technologies and Expression Analysis (LTEA) Assay for cysteine-aspartic acid protease (CASP3) using HepaRG (AID 2283477). In outline: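 Differentiated HepaRG cells, plated 48 h, were treated in duplicate in serum-free induction medium for 48 h with eight half-log concentrations up to 100 uM in 0.5% DMSO. CASP3 mRNA measured by qRT-PCR, normalized to ACTB, GAPDH, POLR2A.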

Read-out in test [4]: Cytochrome P450 (CYP24A1), CYP24A1 (gene 1591)
As to the kind of experiment: LTEA_HepaRG_CYP24A1: Life Technologies and Expression Analysis (LTEA) Assay for Cytochrome P450 (CYP24A1) using HepaRG (AID 2283478). In outline: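 HepaRG cells plated 48 h, then exposed in duplicate in serum-free induction medium for 48 h to 8-point half-log series from 100 uM in 0.5% DMSO. CYP24A1 mRNA by Fluidigm qRT-PCR, normalized to ACTB, GAPDH, POLR2A; bidirectional fit versus DMSO.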

Read-out in test [5]: Cytochrome P450 (CYP1A2), CYP1A2 (gene 1544)
As to the kind of experiment: LTEA_HepaRG_CYP1A2: Life Technologies and Expression Analysis (LTEA) Assay for Cytochrome P450 (CYP1A2) using HepaRG (AID 2283479). In outline:
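Differentiated human HepaRG cells in serum-free induction medium exposed 48 hours in duplicate to 8 half-log concentrations from 100 uM, 0.5% DMSO. CYP1A2 mRNA quantified by qRT-PCR, normalized to ACTB, GAPDH and POLR2A; bidirectional fitting versus DMSO.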

Read-out in test [6]: cysteine-aspartic acid protease (CASP8), CASP8 (gene 841)
As to the kind of experiment: LTEA_HepaRG_CASP8: Life Technologies and Expression Analysis (LTEA) Assay for cysteine-aspartic acid protease (CASP8) using HepaRG (AID 2283480). In outline:
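CASP8 transcript measured by TaqMan qRT-PCR with ACTB/GAPDH/POLR2A normalization, after 48 h chemical exposure of HepaRG cells in serum-free induction medium. Eight concentrations, top 100 uM, half-log steps, 0.5% DMSO vehicle; fits in both directions versus DMSO.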

Read-out in test [7]: Cytochrome P450 (CYP2B6), CYP2B6 (gene 1555)
As to the kind of experiment: LTEA_HepaRG_CYP2B6: Life Technologies and Expression Analysis (LTEA) Assay for Cytochrome P450 (CYP2B6) using HepaRG (AID 2283481). In outline: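 Differentiated human HepaRG cells in serum-free induction medium, dosed in duplicate for 48 h over 8 half-log concentrations topping at 100 uM (0.5% DMSO). CYP2B6 mRNA measured by TaqMan qRT-PCR, normalized to ACTB, GAPDH, POLR2A; bidirectional fit versus DMSO.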

Read-out in test [8]: Cytochrome P450 2C19 (Homo sapiens) (UniProt P33261)
Put plainly: LTEA_HepaRG_CYP2C19: Life Technologies and Expression Analysis (LTEA) Assay for CYP2C19 using HepaRG (AID 2283482). In outline:
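Differentiated HepaRG cells in serum-free induction medium exposed 48 h in duplicate, 8 concentrations from 100 uM by half-log steps in 0.5% DMSO. CYP2C19 mRNA measured by TaqMan qRT-PCR, normalized to ACTB, GAPDH, POLR2A. Bidirectional fit versus DMSO.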

Read-out in the next test: CYP2C8 (gene 1558)
As to the kind of experiment: LTEA_HepaRG_CYP2C8: Life Technologies and Expression Analysis (LTEA) Assay for CYP2C8 using HepaRG (AID 2283483). In outline: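 CYP2C8 expression measured by TaqMan qRT-PCR and normalized to three housekeeping genes. HepaRG cultures were treated for 48 h with an eight-point half-log series topping at 100 uM, vehicle 0.5% DMSO, duplicates; fitted both directions against DMSO.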

Read-out in another test: CYP2C9 (gene 1559)
Put plainly: LTEA_HepaRG_CYP2C9: Life Technologies and Expression Analysis (LTEA) Assay for CYP2C9 using HepaRG (AID 2283484). In outline:
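CYP2C9 transcript level, quantified by TaqMan qRT-PCR against three housekeeping genes, was fitted bidirectionally relative to 0.5% DMSO. HepaRG cultures were treated 48 h, in duplicate, at eight half-log concentrations topping at 100 uM.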

Read-out in a further test: CYP2E1 (gene 1571)
As to the kind of experiment: LTEA_HepaRG_CYP2E1: Life Technologies and Expression Analysis (LTEA) Assay for CYP2E1 using HepaRG (AID 2283485). In outline: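 Assay uses 48 h exposure of HepaRG hepatic cells, eight concentrations to 100 uM. Expression of CYP2E1 is quantified by TaqMan qRT-PCR with ACTB, GAPDH and POLR2A normalization; curves fitted in both directions relative to vehicle.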

Read-out in a further test: CYP4A11 (gene 1579)
As to the kind of experiment: LTEA_HepaRG_CYP4A11: Life Technologies and Expression Analysis (LTEA) Assay for CYP4A11 using HepaRG (AID 2283486). In outline:
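Differentiated HepaRG cells, 48 h after plating, exposed in duplicate for 48 h to 8 half-log concentrations up to 100 uM in 0.5% DMSO in serum-free induction medium. CYP4A11 mRNA measured by TaqMan qRT-PCR, normalized to ACTB, GAPDH and POLR2A.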

Read-out in test [9]: Cytochrome P450 3A4 (Homo sapiens) (UniProt P08684)
As to the kind of experiment: LTEA_HepaRG_CYP3A4: Life Technologies and Expression Analysis (LTEA) Assay for CYP3A4 using HepaRG (AID 2283487). In outline:
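CYP3A4 transcript measured by TaqMan qRT-PCR and normalized to three housekeeping genes after 48 h chemical exposure of human HepaRG cells. Top concentration 100 uM, half-log steps, 0.5% DMSO vehicle; gain or loss fitted against DMSO baseline.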

Read-out in test [10]: DNA damage-inducible transcript 3 (DDIT3), DDIT3 (gene 1649)
Put plainly: LTEA_HepaRG_DDIT3: Life Technologies and Expression Analysis (LTEA) Assay for DNA damage-inducible transcript 3 (DDIT3) using HepaRG (AID 2283488). In outline:
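Eight-point concentration-response (100 uM highest, half-log dilutions) in HepaRG, 48 h, duplicate wells. Endpoint: qRT-PCR mRNA, normalized (ACTB, GAPDH, POLR2A), bidirectional fitting with DMSO as baseline.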

Read-out in test [11]: Early growth response protein 1 (EGR1) transcription factor, EGR1 (gene 1958)
Put plainly: LTEA_HepaRG_EGR1: Life Technologies and Expression Analysis (LTEA) Assay for Early growth response protein 1 (EGR1) transcription factor using HepaRG (AID 2283490). In outline:
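EGR1 transcript levels quantified by qRT-PCR (Fluidigm arrays) against three housekeeping genes after 48 h chemical exposure of HepaRG cells. Eight-point half-log series topping at 100 uM, 0.5% DMSO vehicle, analyzed for gain or loss.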

Read-out in test [12]: Ezrin (EZR), EZR (gene 7430)
Put plainly: LTEA_HepaRG_EZR: Life Technologies and Expression Analysis (LTEA) Assay for Ezrin (EZR) using HepaRG (AID 2283491). In outline:
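HepaRG, 48 h chemical exposure, 8-pt half-log series from 100 uM, 0.5% DMSO vehicle, duplicates. Read-out: EZR mRNA by TaqMan qRT-PCR (Fluidigm array), housekeeping-normalized; bidirectional curve fit vs DMSO baseline.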

Read-out in test [13]: Cytochrome P450 3A7 (Homo sapiens) (UniProt P24462)
Put plainly: LTEA_HepaRG_CYP3A7: Life Technologies and Expression Analysis (LTEA) Assay for CYP3A7 using HepaRG (AID 2283492). In outline: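 Differentiated HepaRG cells in serum-free induction medium exposed 48 h in duplicate to 8-point half-log series from 100 uM top in 0.5% DMSO. CYP3A7 mRNA by qRT-PCR, normalized to ACTB/GAPDH/POLR2A, bidirectional fit versus DMSO.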

Calls of active or inactive are those of the source. The calls were made as follows: active = hit-call score of the fitted dose curve at least 0.9, where 1 is the maximum; inactive = score below 0.9.

Chain of Cytochrome P450 3A7 (Homo sapiens) (P24462 whole entry, looked up): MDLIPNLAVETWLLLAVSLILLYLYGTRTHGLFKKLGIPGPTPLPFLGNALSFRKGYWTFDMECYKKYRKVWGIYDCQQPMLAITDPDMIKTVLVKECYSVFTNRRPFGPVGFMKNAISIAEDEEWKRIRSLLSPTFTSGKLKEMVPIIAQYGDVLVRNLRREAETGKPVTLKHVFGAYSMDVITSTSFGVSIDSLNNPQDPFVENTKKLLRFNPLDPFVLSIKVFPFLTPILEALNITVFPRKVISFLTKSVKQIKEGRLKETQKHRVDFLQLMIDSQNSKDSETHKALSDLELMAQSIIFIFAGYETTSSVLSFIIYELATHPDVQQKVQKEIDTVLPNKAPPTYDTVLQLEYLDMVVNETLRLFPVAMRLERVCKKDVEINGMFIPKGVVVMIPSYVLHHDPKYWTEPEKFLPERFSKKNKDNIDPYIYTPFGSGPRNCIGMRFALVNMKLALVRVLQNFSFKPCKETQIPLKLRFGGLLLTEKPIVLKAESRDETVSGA
Chain of Caspase-3 (Homo sapiens) (P42574 whole entry, looked up): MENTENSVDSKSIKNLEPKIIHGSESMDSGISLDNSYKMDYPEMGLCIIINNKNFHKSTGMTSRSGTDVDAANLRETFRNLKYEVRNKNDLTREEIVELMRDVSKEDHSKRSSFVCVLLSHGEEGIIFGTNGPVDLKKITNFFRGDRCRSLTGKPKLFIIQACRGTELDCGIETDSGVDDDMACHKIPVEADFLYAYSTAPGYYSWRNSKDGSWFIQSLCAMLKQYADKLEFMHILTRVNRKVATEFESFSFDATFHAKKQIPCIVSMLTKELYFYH
Chain of Apoptosis regulator Bcl-2 (Homo sapiens) (P10415 whole entry, looked up): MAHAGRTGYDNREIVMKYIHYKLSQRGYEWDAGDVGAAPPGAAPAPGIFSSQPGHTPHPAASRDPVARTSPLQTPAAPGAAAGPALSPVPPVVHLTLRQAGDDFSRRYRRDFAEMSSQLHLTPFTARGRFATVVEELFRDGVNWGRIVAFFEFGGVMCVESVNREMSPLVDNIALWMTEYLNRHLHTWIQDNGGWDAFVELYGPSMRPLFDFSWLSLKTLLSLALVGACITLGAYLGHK
Chain of Cytochrome P450 2C19 (Homo sapiens) (P33261 whole entry, looked up): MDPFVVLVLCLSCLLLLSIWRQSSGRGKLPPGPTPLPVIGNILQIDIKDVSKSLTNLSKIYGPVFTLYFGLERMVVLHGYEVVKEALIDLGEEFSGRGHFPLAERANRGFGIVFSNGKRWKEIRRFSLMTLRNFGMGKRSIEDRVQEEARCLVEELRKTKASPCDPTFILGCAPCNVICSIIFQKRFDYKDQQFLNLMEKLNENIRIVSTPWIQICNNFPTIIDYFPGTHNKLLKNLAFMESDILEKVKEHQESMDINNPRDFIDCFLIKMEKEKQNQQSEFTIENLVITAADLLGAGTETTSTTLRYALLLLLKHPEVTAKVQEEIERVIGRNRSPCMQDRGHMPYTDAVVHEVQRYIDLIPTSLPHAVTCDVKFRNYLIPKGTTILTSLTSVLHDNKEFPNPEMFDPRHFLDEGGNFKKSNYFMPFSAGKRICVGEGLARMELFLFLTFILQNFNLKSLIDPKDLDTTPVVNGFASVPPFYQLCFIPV
Chain of Cytochrome P450 3A4 (Homo sapiens) (P08684 whole entry, looked up): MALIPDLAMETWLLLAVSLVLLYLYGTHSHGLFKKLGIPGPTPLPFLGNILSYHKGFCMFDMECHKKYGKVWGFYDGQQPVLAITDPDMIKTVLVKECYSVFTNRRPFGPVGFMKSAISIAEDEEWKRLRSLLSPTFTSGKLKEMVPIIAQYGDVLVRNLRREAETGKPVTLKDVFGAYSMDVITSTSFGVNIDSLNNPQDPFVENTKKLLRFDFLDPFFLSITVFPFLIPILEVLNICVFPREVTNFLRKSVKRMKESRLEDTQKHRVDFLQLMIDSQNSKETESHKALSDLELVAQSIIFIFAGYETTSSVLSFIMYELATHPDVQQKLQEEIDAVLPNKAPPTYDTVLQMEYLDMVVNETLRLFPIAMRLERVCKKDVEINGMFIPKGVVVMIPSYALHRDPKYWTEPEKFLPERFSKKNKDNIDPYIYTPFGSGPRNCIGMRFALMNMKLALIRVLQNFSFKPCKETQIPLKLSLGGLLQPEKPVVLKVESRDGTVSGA

In the case of `c1cc[n+]2c(c1)-c1cccc[n+]1CC2`, the result (in [1]; in test [2]; in test [3]; with Caspase-3 (Homo sapiens); in test [4]; in test [6]) was inactive. The compound was classed as inactive (in test [7]; in [8]; with CYP2C8 (gene 1558); with CYP2C9 (gene 1559); with CYP2E1 (gene 1571); with CYP4A11 (gene 1579)). Moreover, the compound was classed as inactive in test [9], in test [10], in test [11], in test [12] and in [13]. The AC50 – broadly, the midpoint of the concentration-response curve, whichever way the signal moves – in test [5] is 12.4 µM (active).
